Source: PubChem BioAssay AID2314 (National Center for Advancing Translational Sciences (NCATS), 2010)
Out of some 300,000 compounds screened, about 37,000 (12%) were called active. Shown is part of a subset that was picked to be rich in actives. Values without a mark were called inactive. Rule as the data show it: active = max response mostly above about 13% (no sharp cut-off); inactive = mostly below about 14%.

Assay: Cycloheximide Counterscreen for Small Molecule Inhibitors of Shiga Toxin; also: read at 38.3 µM for the half of the compounds with a filed dose; 0% is about no effect
Settings: cell reporter, cycloheximide protein synthesis inhibition counterscreen; active compounds read high

Compared with `C[N+](C)(C)CCNC(=O)c1cc[n+](Cc2ccccc2)c(/C=N/O)c1`, `O=C(CNC(=O)c1ccco1)OCC(=O)c1ccccc1` is higher in max response: -2.41% for the first, 19.9% for the second.

First: COC(=O)c1cc(CNC(=O)CC(C)c2ccccc2)ccc1OC (stereo unspecified)
Second: CCOC(=O)c1cnc(SCC(=O)Nc2ccccc2C(=O)OC)nc1N
The max response of the first is higher: 0.629% for the first, -1.91% for the second.

First: O=C(NNC1CC(=O)N(c2cccc(Cl)c2)C1=O)c1cccnc1 (stereo unspecified)
Second: O=C(CN1CCN(c2ccc(Cl)cc2)CC1)c1ccccc1
The max response of the first is lower: 0.896% for the first, 5.7% for the second.

Compared with `Cc1c(-c2ccccc2)n[nH]c1C(=O)N=Nc1c(O)[nH]c2ccccc12`, `CCOC(=O)c1cnc(-c2ccccc2)nc1Oc1ccc(C)cc1` is lower in max response: 8.32% for the first, -0.445% for the second.

Compared with `COc1ccc(-c2c(-c3ccc(OC)cc3O)nc(C)nc2C(F)(F)F)cc1`, `COc1ccc2c(c1)c(=O)c(C(=O)c1ccc(Cl)cc1)cn2CC(=O)Nc1ccc(F)cc1` is higher in max response: -2.37% for the first, -2.23% for the second.

Going from `Cc1ccc(-n2nc3ccc(NC(=O)/C=C/c4ccco4)cc3n2)cc1C` to `O=C(O)/C=C\C(=O)Nc1ccc(OCc2ccccc2)cc1`, the max response falls from 30.3% to 21.5%.

First: O=C(CCSc1ccccc1)NCCSc1ccccn1
Second: COc1ccc(CN2CC(C(=O)NCCc3ccc(Cl)cc3)CC2=O)cc1 (stereo unspecified)
The max response of the first is lower: -3.74% for the first, -3.25% for the second.

Going from `CC(=O)NCCc1ccc(S(=O)(=O)Nc2ccc(C)c(S(=O)(=O)N3CCOCC3)c2)cc1` to `O=C(Cc1ccsc1)N1CCN(S(=O)(=O)c2cc(C(F)(F)F)cc(C(F)(F)F)c2)CC1`, the max response rises from -9.24% to -2.13%.

Compared with `CC1CCN(CC(=O)Nc2nccs2)CC1`, `O=C(N=C1SC2CS(=O)(=O)CC2N1c1cc(Cl)ccc1Cl)C1CC1` (stereo unspecified) is higher in max response: -2.21% for the first, 8.54% for the second.

Compared with `COc1cccc(C(C(=O)NC2CCCC2)N(C(=O)c2ccco2)c2cccc(C(C)=O)c2)c1OC` (stereo unspecified), `Cc1ncc(CC(=O)n2cc(C(=O)c3cc(Cl)ccc3O)cn2)s1` is higher in max response: 3.33% for the first, 11.2% for the second.

First: Cc1cc(OC(=O)c2c(Cl)cccc2Cl)nc(C)n1
Second: Fc1ccc2[nH]c3c(N4CCN(Cc5ccc6c(c5)OCO6)CC4)ncnc3c2c1
The max response of the first is higher: -0.567% for the first, -4.86% for the second.

With `O=C(/C=C/c1ccco1)Nc1ccc(Oc2ccccc2)cc1` the max response was 37.9% (active).
In the case of `O=C(NCCSc1ccccc1)c1ccco1`, the max response was 81.7% (active).
With `CCCCOc1ccc(-c2ncc(C(=O)OCC)c(N)n2)cc1` the max response was 42.2% (active).
In the case of `O=C(c1cnn(-c2ccc(Cl)cc2)c1)c1ccccc1O`, the max response was 60.1% (active).
